The source of these data is PubChem BioAssay (Tox21).

Inconclusive results are not listed. A call without a number means that no potency is given here. Activity calls are given as the source filed them. The call rests on the fitted dose curve; in most records, active means well fitted activation curve with a large enough effect in the signal ratio in the repeat runs (not every such curve was filed as active); inconclusive means weak or mixed curves; inactive means flat fitted curve, though single readings scatter; the % refers to the signal ratio.

The nature of one assay: qHTS assay to identify small molecule agonists of H2AX (AID 1224845). Further: potency means the concentration at half of the fitted maximal effect. As to conditions: CHO-K1 phospho-H2AX Ser139 HTRF, 3 h; series mostly up to 154 µM. In outline:
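Phospho-H2AX Ser139 measured by HTRF (ex 320 nm; em 665 and 620 nm) after 24 hr antibody incubation. Compounds, 15 concentrations, 0.76% DMSO, were applied to CHO-K1 cells for 3hr at 37C before lysis.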
On the technique in general: Quantitative high-throughput screening tests each substance at several concentrations.
As to `CCC[CH2][Sn]([CH2]CCC)([O]C(C)=O)[O]C(C)=O`, the Potency is 0.906 µM (active).

In the case of `[F][Sn]([c]1ccccc1)([c]1ccccc1)[c]1ccccc1`, the Potency is 1.42 µM (active).

For the compound `CC(=O)[O-].CC(=O)[O-].O.O.[Zn+2]`, the Potency result is “inactive”.

On to `O.O.O.O=C([O-])[C@H]([O-])[C@@H]([O-])C(=O)[O-].O=C([O-])[C@H]([O-])[C@@H]([O-])C(=O)[O-].[K+].[K+].[Sb+3].[Sb+3]`, for which the Potency was 114 µM (active).

Take `O=S(=O)(NS(=O)(=O)C(F)(F)F)C(F)(F)F`: the Potency entry was “inactive”.

Take `CCC(C)Nc1c([N+](=O)[O-])cc(C(C)(C)C)cc1[N+](=O)[O-]` (configuration not stated): the Potency entry was “inactive”.

Regarding `c1ccc2nc(N3CCNCC3)ccc2c1`, the Potency result is “inactive”.

Take `Clc1ccc(C(c2ccc(Cl)cc2)C(Cl)Cl)cc1`: the Potency was 89.8 µM (active).

`Cc1c([N+](=O)[O-])c(C)c([N+](=O)[O-])c(C(C)(C)C)c1[N+](=O)[O-]`: the Potency entry was “inactive”.

In the case of `CCOC(=O)Cc1ccccc1`, the Potency entry is “inactive”.

Take `CC(=O)[O][Sn]([c]1ccccc1)([c]1ccccc1)[c]1ccccc1`: the Potency was 0.101 µM (active).

In the case of `C[C@]12CC[C@H]3[C@@H](CCC4=CC(=O)CC[C@@H]43)[C@@H]1CC[C@@H]2OC(=O)CCc1ccco1`, the Potency entry is “inactive”.

For the compound `O=[N+]([O-])C(Br)Br`, the Potency entry was “inactive”.

Consider `Cc1c([N+](=O)[O-])cc2c(c1[N+](=O)[O-])C(C)(C)CC2(C)C`, for which the Potency result was “inactive”.

For the compound `COC(=O)N(OC)c1ccccc1COc1ccn(-c2ccc(Cl)cc2)n1`, the Potency entry is “inactive”.

Take `O=[N+]([O-])c1ccc(Cl)c(Cl)c1Cl`: the Potency result was “inactive”.

Regarding `CO/N=C(/C1=NOCCO1)c1ccccc1Oc1ncnc(Oc2ccccc2Cl)c1F`, the Potency result was “inactive”.

As to `CN1CCc2cc3c(cc2C1O)OCO3` (configuration not stated), the Potency result is “inactive”.

A short description of a further assay: qHTS assay to identify small molecule agonists of the hypoxia (HIF-1) signaling pathway (AID 1224846). Particulars: HRE-bla ME-180 cells, beta-lactamase ratio, 17 h; series mostly up to 76.8 µM. The procedure, abridged: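 A low-serum medium (0.5% dialyzed FBS) holding 2,000 HRE-bla ME-180 cells per well is preincubated for 5 hrs, dosed with compounds by pintool, and kept a further 17 hrs at 37C, 5% CO2 before CCF4-AM FRET detection of beta-lactamase.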
For `CNC(=O)/C=C(\C)OP(=O)(OC)OC`, the Potency result is “inactive”.

As to `Nc1nc(N)c(N)c(N)n1`, the Potency result was “inactive”.

Turning to `Nc1ccccc1-c1ccccc1`, the Potency entry was “inactive”.

As for `O=C(NC(=O)c1ccccc1Cl)Nc1ccc(OC(F)(F)F)cc1`, the Potency result is “inactive”.

Consider `CCC(C)Nc1c([N+](=O)[O-])cc(C(C)(C)C)cc1[N+](=O)[O-]` (configuration not stated), for which the Potency result was “inactive”.

As for `C[C@H]1[C@H](c2ccc(Cl)cc2)SC(=O)N1C(=O)NC1CCCCC1`, the Potency result is “inactive”.

Turning to `CC(C)(C)c1ccc(OP(=O)(Oc2ccccc2)Oc2ccccc2)cc1`, the Potency result is “inactive”.

As for `CC1=C2C[C@H]3[C@@H](CC=C4C[C@@H](O)CC[C@@]43C)[C@@H]2CC[C@]12O[C@@H]1C[C@H](C)CN[C@H]1[C@H]2C`, the Potency entry is “inactive”.

On to `Oc1cccc(Cl)c1Cl`, for which the Potency entry was “inactive”.

For `Cc1c([N+](=O)[O-])c(C)c([N+](=O)[O-])c(C(C)(C)C)c1[N+](=O)[O-]`, the Potency result was “inactive”.

Take `CCC(OC(C)=O)C(CC(C)NC)(c1ccccc1)c1ccccc1` (configuration not stated): the Potency entry was “inactive”.

Turning to `Oc1ccc2[nH]cc(CCCCN3CC=C(c4ccccc4)CC3)c2c1`, the Potency entry is “inactive”.

Consider `CC1CN1` (configuration not stated), for which the Potency entry was “inactive”.

For `C[C@]12CC[C@H]3[C@@H](CCC4=CC(=O)CC[C@@H]43)[C@@H]1CC[C@@H]2OC(=O)CCc1ccco1`, the Potency result was “inactive”.

On to `Cc1c([N+](=O)[O-])cc2c(c1[N+](=O)[O-])C(C)(C)CC2(C)C`, for which the Potency entry is “inactive”.

For the compound `COP(=S)(NC(C)C)Oc1ccc(C)cc1[N+](=O)[O-]` (configuration not stated), the Potency result was “inactive”.

Take `O=[N+]([O-])c1ccc(Cl)c(Cl)c1Cl`: the Potency result is “inactive”.

On to `CO/N=C(/C1=NOCCO1)c1ccccc1Oc1ncnc(Oc2ccccc2Cl)c1F`, for which the Potency result is “inactive”.

`ClC(Cl)C(Cl)(Cl)Cl`: the Potency result is “inactive”.
